# Results from PubChem BioAssay (NCATS).
# Results filed as inconclusive are left out. A number with no mark means an inactive call. Active and inactive are the calls of the source. The call rests on the fitted dose curve; in most records, active means well fitted inhibition curve with a large enough effect; inconclusive means small, poorly fitted or top-dose-only effect; inactive means flat fitted curve, though single readings scatter.
# Molecular target: Calcium and integrin-binding protein 1 (Homo sapiens) (UniProt Q99828)
# Test: Primary qHTS for Identification of Calcium Integrin Binding Protein 1 (CIB1) Competitor (AID 1508620);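 further: GST tagged CIB1 binding a fluorescein labelled alphaIIb integrin peptide tracer; top concentration of the series differs between compounds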
# Conditions: CIB1-GST / FITC-alphaIIb peptide fluorescence polarization; series mostly up to 114 µM; activity change, negative = inhibition: at the top concentration
# In short: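 Fluorescence polarization competition: CIB1-GST (1 uM final) preincubated with compound 15 min at room temperature, then FITC-labeled alphaIIb peptide (100 nM final) added for another 15 min. Polarization read at Ex 480/Em 540.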
# On the % scale 0 is the no-effect control and ±100 the full control effect.
# Calcium and integrin-binding protein 1 (Homo sapiens), sequence (Q99828 whole entry, looked up): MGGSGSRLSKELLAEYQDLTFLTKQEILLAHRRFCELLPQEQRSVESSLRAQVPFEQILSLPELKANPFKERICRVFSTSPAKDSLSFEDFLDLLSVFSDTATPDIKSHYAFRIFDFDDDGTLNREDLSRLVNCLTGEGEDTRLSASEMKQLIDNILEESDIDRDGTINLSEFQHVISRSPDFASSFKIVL
SMILES,"activity change, negative = inhibition [%]",Potency
Cc1ccc(S(=O)(=O)NC(N)=NCCC[C@@H](N)C(=O)Nc2cc(C(F)(F)F)ccc2Cl)cc1,-4.65,–
CC(C)(C)OC(=O)Cc1nnc(-c2nc3ccccc3[nH]2)o1,-4.45,–
O=C(Nc1nc(Nc2cc(F)cc(F)c2)nc(NC2CCCC2)n1)OCc1ccccc1,-2.55,–
CCOc1ccccc1-c1nnc2n1N=C(c1ccccc1OC)CS2,1.6,–
COc1ccccc1-c1nc(NCc2ccc(-c3cccnc3)cc2)c2ccccc2n1,4.15,–
Cc1ccc(NS(=O)(=O)c2cc3c(cc2-c2ccsc2)NC(=O)CO3)cc1C,0.612,–
O=C(/C=C/c1ccc2c(c1)OCO2)Nc1cccc([S+](=O)([O-])Nc2ccccc2F)c1,–,inactive
COc1ccc(C2Nc3ccccc3C(=O)N2Cc2cccnc2)cc1COc1c(C)cccc1C (stereo not given),-3.08,–
N#Cc1c(-c2ccccc2C(F)(F)F)nc2ccccc2c1NCc1ccc(-c2ccnc(C(F)(F)F)c2)cc1,12.6,–
COc1ccc(C2Nc3ccccc3C(=O)N2CCO)cc1COc1ccc(NC(C)=O)cc1 (stereo not given),5.2,–
O=C(CNC(=O)c1ccc2ccccc2c1)OC(C(=O)Nc1cc(C(F)(F)F)ccc1Cl)c1ccccc1 (stereo not given),3.94,–
Fc1cccc(CSc2nc3ncc(Br)cc3[nH]2)c1,1.75,–
Cc1cc2c(s1)c1cnn(Cc3ccc(Cl)c(Cl)c3)c(=O)c1n2C,5.6,–
O=C(O)c1ccc2c(c1)C(=O)N([C@H](Cc1ccc(-c3ccccc3)cc1)C(=O)O)C2=O,-10.2,–
Fc1cc(Nc2nc(-c3ccncc3)nc3ccccc23)ccc1-c1ccncc1,23.5,–
Cc1ccc(CC(=O)Nc2nc(-c3ccc4c(c3)CCN4C(=O)c3ccccc3C)c(C)s2)cc1C,10.7,–
CCOc1ccc(C(=O)Oc2ccc(-c3nc4ccccc4[nH]3)cc2)cc1Cl,7.2,–
c1nc(N2CCCCC2)c2cc(-c3ccc4c(c3)OCO4)ccc2n1,-5.51,–
COCCN1C(=O)c2ccccc2NC1c1ccc(OC)c(COc2c(C)cc(NC(C)=O)cc2C)c1 (stereo not given),3.02,–
Cc1nc2ccccn2c1C(O)(c1ccccc1)c1ccccc1,-0.997,–

SMILES,"activity change, negative = inhibition [%]",Potency
COc1ccc(C2Nc3ccccc3C(=O)N2Cc2ccccc2)cc1COc1ccc(F)cc1 (stereo not given),2.42,–
C/C=C\C1=CCCC1Nc1ncnc2ccc(-c3c(C)noc3C)cc12 (stereo not given),-2.11,–
Cc1cc2c(s1)c1cnn(Cc3cc(Cl)ccc3F)c(=O)c1n2C,6.84,–
Cc1ccc(NS(=O)(=O)c2cc3c(cc2Br)NC(=O)CO3)cc1C,8.51,–
COc1ccc(C2Oc3ccccc3C(=O)N2Cc2ccccc2)cc1COc1ccc(NC(C)=O)cc1 (stereo not given),-4.94,–
COc1ccc(CN2C(=O)c3ccccc3NC2c2ccc(OC)c(COc3c(C)cc(NC(C)=O)cc3C)c2)cc1 (stereo not given),2.21,–
CC(=O)Nc1sc2c(c1-c1ccc(-c3nn[nH]n3)cc1)CCNC2,15.7,–
O=C(Nc1ccc(N2CCOCC2)nc1)c1cccs1,-3.64,–
Cc1cc2c(s1)c1cnn(Cc3cccc(C(F)(F)F)c3F)c(=O)c1n2C,-1.74,–
O=S(=O)(Nc1cccc2cccnc12)c1ccc2ccccc2c1,-3.92,–
COc1ccc(-c2cnc(N3CCC(C(N)=O)CC3)s2)cc1OC,-2.06,–
O=S(=O)(c1ccc2c(c1)OCCO2)C1CCC(S(=O)(=O)c2c(F)cccc2F)CC1 (stereo not given),–,inactive
CC(=O)Nc1ccc(OCc2cccc(C3Nc4ccccc4C(=O)N3Cc3ccco3)c2)cc1 (stereo not given),-12.4,–
CCCCC(O)C(=O)Nc1cc(C(F)(F)F)ccc1Cl (stereo not given),-1.69,–
Cc1cc2c(s1)c1cnn(Cc3c(Cl)cccc3Br)c(=O)c1n2C,6.86,–
O=C(Nc1ncc(Cc2ccc(C(F)(F)F)cc2)s1)c1ccc(-c2cccnc2)o1,-1.49,–
COc1ccc([S+](=O)([O-])N2CCN([S+](=O)([O-])c3ccc4c(c3)OCCO4)CC2)c(OC)c1,3.27,–
c1nc(NC[C@@H]2CCCO2)c2cc(-c3ccc4c(c3)OCO4)ccc2n1,-0.41,–
CSc1ccccc1-c1ccc(Nc2nc(-c3ccncc3)nc3ccccc23)cc1F,6.31,–
CC(C)c1ccccc1-c1ncc(F)c(NCC2CCN(c3cccnc3)CC2)n1,-2.72,–
